PubChem BioAssay AID1159580 (chemical genetic matrix, 2015)
“And” between values parts separate entries of the source, which are not always exact repeats. Equal values may be shown once. Out of some 5,500 compounds screened, about 2,000 (36%) were called active. Inconclusive results (about 18%) are left out. Rule as the data show it: active = normalized growth mostly below about 0.91 (no sharp cut-off); inconclusive = no clear call, values can overlap the other calls; inactive = mostly above about 0.92. The list shows a part of the results.

Assay: chemical genetic growth profiling, strain panel (AID 1159580);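 also: tested at 20 µM; growth read once vehicle control cultures reached saturation at 30 °C; 1 = growth at the plate median or of vehicle wells; lower values mean less growth of the strain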
Conditions: growth OD
[1] = S. cerevisiae deletion strains, locus YAL013W, strain DEP1, stronger effect = lower value
[2] = S. cerevisiae deletion strains, locus YBR229C, strain ROT2, stronger effect = lower value
[3] = S. cerevisiae deletion strains, locus YDL101C, strain DUN1, stronger effect = lower value
[4] = S. cerevisiae deletion strains, locus YDL134C, strain PPH21, stronger effect = lower value
[5] = S. cerevisiae deletion strains, locus YDR150W, strain NUM1, stronger effect = lower value
[6] = S. cerevisiae deletion strains, locus YEL061C, strain CIN8, stronger effect = lower value
[7] = S. cerevisiae deletion strains, locus YGR078C, strain PAC10, stronger effect = lower value
[8] = S. cerevisiae deletion strains, locus YGR229C, strain SMI1, stronger effect = lower value
[9] = S. cerevisiae deletion strains, locus YHR030C, strain SLT2, stronger effect = lower value
[10] = S. cerevisiae deletion strains, locus YHR087W, strain rtc3, stronger effect = lower value
[11] = S. cerevisiae deletion strains, locus YJL187C, strain SWE1, stronger effect = lower value
[12] = S. cerevisiae deletion strains, locus YJR043C, strain POL32, stronger effect = lower value
[13] = S. cerevisiae deletion strains, locus YJR075W, strain HOC1, stronger effect = lower value
[14] = S. cerevisiae deletion strains, locus YLR039C, strain RIC1, stronger effect = lower value
[15] = S. cerevisiae deletion strains, locus YLR058C, strain SHM2 (second series), stronger effect = lower value
[16] = S. cerevisiae deletion strains, locus YLR085C, strain ARP6, stronger effect = lower value
[17] = S. cerevisiae deletion strains, locus YLR262C, strain YPT6, stronger effect = lower value
[18] = S. cerevisiae deletion strains, locus YML094W, strain GIM5, stronger effect = lower value
[19] = S. cerevisiae deletion strains, locus YMR219W, strain ESC1, stronger effect = lower value
[20] = S. cerevisiae deletion strains, locus YMR263W, strain SAP30, stronger effect = lower value
[21] = S. cerevisiae deletion strains, locus YMR307W, strain GAS1, stronger effect = lower value
[22] = S. cerevisiae deletion strains, locus YNL153C, strain GIM3, stronger effect = lower value
[23] = S. cerevisiae deletion strains, locus YNL298W, strain CLA4 (second series), stronger effect = lower value
[24] = S. cerevisiae deletion strains, locus YNL322C, strain KRE1, stronger effect = lower value
[25] = S. cerevisiae deletion strains, locus YNR030W, strain Alg12, stronger effect = lower value
[26] = S. cerevisiae deletion strains, locus YPL055C, strain LGE1, stronger effect = lower value
[27] = S. cerevisiae deletion strains, locus YPL241C, strain CIN2, stronger effect = lower value
[28] = S. cerevisiae deletion strains, locus YPR135W, strain CTF4, stronger effect = lower value

Measured: normalized growth

N#C/C(=N/Nc1ccc(C(F)(F)F)cc1)C(=O)C1CC1
inactive: [1] 0.942 | S. cerevisiae deletion strains, locus YAR019C, strain CDC15, stronger effect = lower value 0.952 | S. cerevisiae deletion strains, locus YBL105C, strain PKC1, stronger effect = lower value 0.947 | S. cerevisiae deletion strains, locus YBR135W, strain CKS1, stronger effect = lower value 0.941 | S. cerevisiae deletion strains, locus YBR136W, strain MEC1, stronger effect = lower value 0.942 | S. cerevisiae deletion strains, locus YBR160W, strain CDC28, stronger effect = lower value 0.942 | [2] 0.96 | S. cerevisiae deletion strains, locus YCL061C, strain MRC1, stronger effect = lower value 0.978 | S. cerevisiae deletion strains, locus YDL017W, strain CDC7, stronger effect = lower value 0.953 | S. cerevisiae deletion strains, locus YDL028C, strain MPS1, stronger effect = lower value 0.938 | [3] 0.976 and 0.966 | S. cerevisiae deletion strains, locus YDL108W, strain KIN28, stronger effect = lower value 0.937 | S. cerevisiae deletion strains, locus YDL132W, strain cdc53, stronger effect = lower value 0.937 | S. cerevisiae deletion strains, locus YDL214C, strain PRR2, stronger effect = lower value 0.904 | S. cerevisiae deletion strains, locus YDR052C, strain DBF4, stronger effect = lower value 0.953 | S. cerevisiae deletion strains, locus YDR054C, strain cdc34, stronger effect = lower value 0.95 | [5] 0.928 | S. cerevisiae deletion strains, locus YDR226W, strain ADK1, stronger effect = lower value 0.97 | S. cerevisiae deletion strains, locus YDR477W, strain SNF1, stronger effect = lower value 0.932 | S. cerevisiae deletion strains, locus YER123W, strain YCK3, stronger effect = lower value 0.88 | S. cerevisiae deletion strains, locus YER133W, strain GLC7, stronger effect = lower value 0.93 | S. cerevisiae deletion strains, locus YFL009W, strain cdc4, stronger effect = lower value 0.942 | S. cerevisiae deletion strains, locus YFL029C, strain CAK1, stronger effect = lower value 0.945 | S. cerevisiae deletion strains, locus YFR003C, strain YPI1, stronger effect = lower value 0.95 | S. cerevisiae deletion strains, locus YFR019W, strain FAB1, stronger effect = lower value 0.92 | S. cerevisiae deletion strains, locus YFR028C, strain CDC14, stronger effect = lower value 0.964 | S. cerevisiae deletion strains, locus YGR040W, strain KSS1, stronger effect = lower value 0.905 | S. cerevisiae deletion strains, locus YGR052W, strain FMP48, stronger effect = lower value 0.922 | [7] 0.957 | S. cerevisiae deletion strains, locus YGR092W, strain DBF2, stronger effect = lower value 0.855 | [8] 0.948 | S. cerevisiae deletion strains, locus YHR079C, strain IRE1, stronger effect = lower value 0.958 | S. cerevisiae deletion strains, locus YHR082C, strain KSP1, stronger effect = lower value 0.989 | [10] 0.951 | S. cerevisiae deletion strains, locus YHR205W, strain SCH9, stronger effect = lower value 0.889 | S. cerevisiae deletion strains, locus YIL147C, strain SLN1, stronger effect = lower value 0.941 | S. cerevisiae deletion strains, locus YJL095W, strain BCK1, stronger effect = lower value 0.913 | S. cerevisiae deletion strains, locus YJL128C, strain PBS2, stronger effect = lower value 0.924 | S. cerevisiae deletion strains, locus YJL157C, strain FAR1, stronger effect = lower value 0.94 | [11] 0.98 | S. cerevisiae deletion strains, locus YJR016C, strain ILV3, stronger effect = lower value 0.931 | [12] 0.952 | S. cerevisiae deletion strains, locus YJR066W, strain TOR1 (second series), stronger effect = lower value 0.897 | S. cerevisiae deletion strains, locus YJR066W, strain TOR1, stronger effect = lower value 0.997 | [13] 0.975 | S. cerevisiae deletion strains, locus YKL048C, strain ELM1, stronger effect = lower value 0.928 | S. cerevisiae deletion strains, locus YKL067W, strain YNK1, stronger effect = lower value 0.904 | S. cerevisiae deletion strains, locus YKL101W, strain HSL1, stronger effect = lower value 0.874 | S. cerevisiae deletion strains, locus YKL193C, strain SDS22, stronger effect = lower value 0.943 | S. cerevisiae deletion strains, locus YKL203C, strain TOR2, stronger effect = lower value 0.996 | [15] 0.975 | S. cerevisiae deletion strains, locus YLR133W, strain CKI1, stronger effect = lower value 0.909 | S. cerevisiae deletion strains, locus YLR403W, strain SFP1, stronger effect = lower value 0.898 | S. cerevisiae deletion strains, locus YML070W, strain DAK1, stronger effect = lower value 0.895 | S. cerevisiae deletion strains, locus YMR001C, strain CDC5, stronger effect = lower value 0.95 | S. cerevisiae deletion strains, locus YMR205C, strain PFK2 (second series), stronger effect = lower value 0.917 | [19] 0.986 | [20] 0.956 | S. cerevisiae deletion strains, locus YMR277W, strain FCP1, stronger effect = lower value 0.937 | S. cerevisiae deletion strains, locus YNL006W, strain LST8, stronger effect = lower value 0.947 | S. cerevisiae deletion strains, locus YNL020C, strain ARK1, stronger effect = lower value 0.914 | S. cerevisiae deletion strains, locus YNL128W, strain TEP1, stronger effect = lower value 0.956 | [22] 0.981 | S. cerevisiae deletion strains, locus YNL161W, strain CBK1, stronger effect = lower value 0.949 | S. cerevisiae deletion strains, locus YNL183C, strain NPR1, stronger effect = lower value 0.941 | S. cerevisiae deletion strains, locus YNL207W, strain RIO2, stronger effect = lower value 0.95 | S. cerevisiae deletion strains, locus YNL222W, strain SSU72, stronger effect = lower value 0.947 | [23] 0.842 | S. cerevisiae deletion strains, locus YNL307C, strain MCK1 (second series), stronger effect = lower value 0.905 | [24] 0.981 | S. cerevisiae deletion strains, locus YOL078W, strain AVO1, stronger effect = lower value 0.936 | S. cerevisiae deletion strains, locus YOL136C, strain PFK27, stronger effect = lower value 0.866 | S. cerevisiae deletion strains, locus YOR061W, strain CKA2, stronger effect = lower value 0.926 | S. cerevisiae deletion strains, locus YOR119C, strain RIO1, stronger effect = lower value 0.973 | S. cerevisiae deletion strains, locus YOR231W, strain MKK1, stronger effect = lower value 0.89 | S. cerevisiae deletion strains, locus YOR329C, strain SCD5, stronger effect = lower value 0.958 | S. cerevisiae deletion strains, locus YPL031C, strain PHO85, stronger effect = lower value 0.922 | [26] 0.83 | S. cerevisiae deletion strains, locus YPL153C, strain RAD53, stronger effect = lower value 0.929 | S. cerevisiae deletion strains, locus YPL204W, strain HRR25, stronger effect = lower value 0.894 | S. cerevisiae deletion strains, locus YPL209C, strain IPL1, stronger effect = lower value 0.955 | S. cerevisiae deletion strains, locus YPL256C, strain CLN2, stronger effect = lower value 0.977 | S. cerevisiae deletion strains, locus YPR025C, strain CCL1, stronger effect = lower value 0.95 | S. cerevisiae deletion strains, locus YPR106W, strain ISR1, stronger effect = lower value 0.951 | S. cerevisiae deletion strains, locus YPR111W, strain DBF20, stronger effect = lower value 0.912 | [28] 0.829 | S. cerevisiae deletion strains, strain NNK1, stronger effect = lower value 0.971 | S. cerevisiae deletion strains, strain TSCII, stronger effect = lower value 0.947 | S. cerevisiae strains, strain wild type, stronger effect = lower value 0.943
active: [4] 0.791 | [6] 0.857 | [14] 0.565 | [16] 0.503 | S. cerevisiae deletion strains, locus YLR113W, strain HOG1, stronger effect = lower value 0.835 | [17] 0.68 | [18] 0.841 | [21] 0.535 | [25] 0.773 | [27] 0.76
0.482 (active) and 1.02 (inactive): [9]

N#CC(C#N)=CNc1cc(C(F)(F)F)ccc1N1CCCCC1
inactive: [1] 0.995 | [2] 1 | [3] 0.991 | [4] 0.997 | [5] 0.973 | [6] 1 | [7] 0.987 | [8] 1 | [9] 0.936 | [10] 1.01 | [11] 1 | [12] 1 | [13] 0.966 | S. cerevisiae deletion strains, locus YKL190W, strain CNB1, stronger effect = lower value 1 | [14] 0.997 | [15] 1 | [16] 0.96 | [17] 1.04 | [18] 0.989 | [19] 1 | [20] 0.986 | [21] 0.909 | [22] 1.01 | [23] 1 | [24] 0.992 | [25] 1.01 | S. cerevisiae deletion strains, locus YOL006C, strain TOP1, stronger effect = lower value 1.01 | [26] 0.989 | [27] 0.996 | [28] 0.915
